Tgondii IFNg: inhibitors of Toxoplasma gondii growth with IFN-gamma | Toxoplasma gondii growth in IFN-gamma-treated host cells; stronger effect = lower value | activity change, negative = inhibition, % (concentration not given with the values) | 69,000 tested, 3.8% active | AID 1259416; in the data active = activity change below about -70%, passing the limit was not always enough;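 note: host cells are HeLa cells infected with Toxoplasma gondii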
Active calls of the source: *; ! = not confirmed by another sample. This is one part of a sample in which hits are shown more often than they occur.

Cc1cccc(C(=O)NCCc2sc(-c3ccccc3)nc2C)c1 was read as Tgondii IFNg 426.
For Cc1cccc(Nc2ncnc3ccccc23)c1 the results were Tgondii IFNg -51.
Screening COc1ccc(S(=O)(=O)N(C)C[C@@H]2OCCCC[C@H](C)Oc3ccc(NC(=O)Cc4ccccc4)cc3C(=O)N([C@@H](C)CO)C[C@H]2C)cc1 returned Tgondii IFNg -125*.
Screening CO[C@H]1CN(C(=O)NCc2ccccc2)[C@H]2COC[C@@H]12 returned Tgondii IFNg 6.
Screening N/C(Cc1ccc(Cl)cc1Cl)=N\OC(=O)c1ccc(Br)o1 returned Tgondii IFNg -86*.
`COc1cccc(-c2cnc(N(C)C)nc2C2CCCN(C(=O)Cc3c(C)noc3C)C2)c1` (configuration not stated) gave Tgondii IFNg -13.
Screening Fc1ccc(NC(=S)Nc2ccccc2Cl)cc1 returned Tgondii IFNg 35.
Screening Cc1nc2ccc(F)cc2cc1C(=O)NCCCOc1ccccc1F returned Tgondii IFNg -51.
For CC(C)(C)N=C1Nc2ncccc2NC12CCN(C(=O)c1ccco1)CC2 the results were Tgondii IFNg -40.
CCc1cc(-c2ccc3c(c2)OCCO3)ccc1NC(C)=O was read as Tgondii IFNg 136.
Screening NC1CCc2c(ccc(=O)n2CC2CC2)C1 (configuration not stated) returned Tgondii IFNg -20.
CC/C=C(\C)c1c(-c2ccccc2)ncn1CCN was read as Tgondii IFNg -5.
CC/C(=C(\c1ccccc1)c1ccc(OCCN(C)C)cc1)c1ccccc1 was read as Tgondii IFNg -66.
`O=C(Cc1cccs1)NC1CCc2[nH]c(=O)ccc2C1` (configuration not stated) gave Tgondii IFNg -1.
O=S(=O)(c1cccc(F)c1)N1CCC2(CC1)Nc1cc(F)ccc1-n1cccc12 was read as Tgondii IFNg 25.
COc1cccc(-n2cc(CN(C)Cc3cc4ccccc4[nH]3)cn2)c1 was read as Tgondii IFNg 13.
`CCN1c2cc(C)ccc2-n2cccc2C12CCN(C(=O)Nc1ccc(C)cc1)CC2` gave Tgondii IFNg -75*.
COCCN1CCC2(CC1)CC(NC(=O)c1cnc[nH]1)c1ccccc1O2 (configuration not stated) was read as Tgondii IFNg -12.
`COc1cccc(NC(=O)c2ccc3c(c2)[nH]c(=O)n3C2CCCCC2)c1` gave Tgondii IFNg -83*.
Screening COc1cc2c(c(OC)c1OC)-c1ccc(OC)c(=O)cc1C(NC(C)=O)CC2 (configuration not stated) returned Tgondii IFNg -79*.
For CCCCCOC(=O)Nc1nc(=O)n([C@@H]2O[C@H](C)[C@@H](O)[C@H]2O)cc1F the results were Tgondii IFNg -53.
Screening O=C(Cn1ncc2c(N3CCN(c4ccccn4)CC3)ncnc21)NCc1ccccc1 returned Tgondii IFNg -105*.
For C=C1/C(=C\C=C2\CCC[C@]3(C)[C@@H]([C@H](C)CCCC(C)C)CC[C@@H]23)C[C@@H](O)C[C@@H]1O the results were Tgondii IFNg -63.
Screening Cc1ccc2ccc3ccc(C)nc3c2n1 returned Tgondii IFNg -76*.
Screening O=C(NCCc1csc(-c2ccc(F)cc2)n1)C(=O)Nc1ccc(F)c(Cl)c1 returned Tgondii IFNg -12.
Screening CN(C)/N=N/c1nc[nH]c1C(N)=O returned Tgondii IFNg -83*.
CCCCN(CC)c1nc(C(=O)OCC)nc2ccccc12 was read as Tgondii IFNg -87*.
Screening Clc1ccc(NCn2nnc3ccccc32)cc1 returned Tgondii IFNg 90.
CC(=O)ON(CC(=O)Nc1ccccc1C(=O)c1ccccc1)C(C)=O was read as Tgondii IFNg -77*.
For CCCN1CCC2(CC1)NC(=O)N(CC1CCN(C(=O)c3cc(CC)no3)CC1)C2=O the results were Tgondii IFNg 27.
Screening Cc1ccc(-c2nc(CCNC(=O)C(=O)Nc3c(C)cccc3C)cs2)cc1 returned Tgondii IFNg -50.
CCc1cccc(NC(=O)Cn2ncc3c(N4CCN(c5ccccc5)CC4)ncnc32)c1 was read as Tgondii IFNg -82*.
COC(=O)Nc1nc2ccc(C(=O)c3ccc(F)cc3)cc2[nH]1 was read as Tgondii IFNg -68.
`C#CCN1C(C)=C(C(=O)OC)C(c2cccc([N+](=O)[O-])c2)C(C(=O)OCC)=C1C` (configuration not stated) gave Tgondii IFNg 15.
`CN(C)S(=O)(=O)NCCC1CCCCN1C(=O)CCc1ccc(F)cc1` (configuration not stated) gave Tgondii IFNg -11.
`c1cnc(NC2CCN(c3ncnc4c3CCNC4)CC2)nc1` gave Tgondii IFNg -35.
`COc1cccc(-c2nccn2CCC2CCCN2C)c1OC` (configuration not stated) gave Tgondii IFNg 56.
`O=C(CN1C(=O)CCc2cc(Br)ccc21)Nc1cccc2c1CCCC2` gave Tgondii IFNg 164.
COc1ccc(-c2ccc(SCC(=O)NCCc3c[nH]c4ccccc34)nn2)cc1OC was read as Tgondii IFNg 4.
Screening CC(C)=CCc1c(O)cc2oc(C)cc(=O)c2c1O returned Tgondii IFNg 2.
`Cc1ccc2c(c1)NC1(CCN(C(=O)Nc3cccc(C)c3C)CC1)c1cccn1-2` gave Tgondii IFNg 96.
For CN(C)c1cc(CCNC(=O)c2ccc3oc(=O)[nH]c3c2)nc(-c2ccccn2)n1 the results were Tgondii IFNg -13.
Screening Cc1ccc2c(c1)NC1(CCN(C(=O)Nc3cccc(C(F)(F)F)c3)CC1)c1cccn1-2 returned Tgondii IFNg 81.
`Cc1ccc(CNCCNC(=O)c2nonc2N)s1` gave Tgondii IFNg -33.
Cc1nnc2n1CC(c1cccc(C(=O)Nc3ncc(Cc4ccccc4F)s3)c1)CC2 (configuration not stated) was read as Tgondii IFNg -48.
Screening CCS(=O)(=O)N1CCO[C@H]2[C@@H](OCc3ccccn3)CC[C@H]21 returned Tgondii IFNg 6.
`C#CC1(OCC(O)CN2CCN(c3ccccc3OC)CC2)CCCCC1` (configuration not stated) gave Tgondii IFNg 18.
Screening CC(=O)Oc1ccc(NC(=O)CC2Nc3ccccc3NC2=O)cc1 (configuration not stated) returned Tgondii IFNg 4.
For Cc1ccnc(NC(=O)CN2C(=O)CCc3cc(S(=O)(=O)N4CCCCC4C)ccc32)c1 (configuration not stated) the results were Tgondii IFNg -10.
Screening CCc1nccc(-c2nccn2-c2ccc(OC)nc2OC)n1 returned Tgondii IFNg -45.
CC(C)NC(=O)N1CCOCC2(C1)CN(c1ccsc1)C(=O)CO2 (configuration not stated) was read as Tgondii IFNg -20.
`COc1cccc(-c2nc3c(s2)CN(S(=O)(=O)c2ccc(OC)c(OC)c2)CC3)c1` gave Tgondii IFNg -20.
For O=C(Nc1ccc(N2CCCCC2)cc1)c1ccccc1Cl the results were Tgondii IFNg 199.
For Cc1noc(C)c1C(=O)OCc1ccc(-c2ccc(F)cc2F)o1 the results were Tgondii IFNg 28.
